In PubChem BioAssay AID1347420 (Sanford-Burnham Center for Chemical Genomics, 2020) one finds inhibition data, which are given here for 34 compounds.

In all, about 1,300 compounds went through this assay and about 980 (75%) were called active. About 4% were inconclusive and are not listed. The list shows a part of the results.

In general, inhibition refers to the relative decrease from the control value, in per cent.

Chain of Sulfhydryl oxidase 1 (Homo sapiens) (O00391 whole entry, looked up): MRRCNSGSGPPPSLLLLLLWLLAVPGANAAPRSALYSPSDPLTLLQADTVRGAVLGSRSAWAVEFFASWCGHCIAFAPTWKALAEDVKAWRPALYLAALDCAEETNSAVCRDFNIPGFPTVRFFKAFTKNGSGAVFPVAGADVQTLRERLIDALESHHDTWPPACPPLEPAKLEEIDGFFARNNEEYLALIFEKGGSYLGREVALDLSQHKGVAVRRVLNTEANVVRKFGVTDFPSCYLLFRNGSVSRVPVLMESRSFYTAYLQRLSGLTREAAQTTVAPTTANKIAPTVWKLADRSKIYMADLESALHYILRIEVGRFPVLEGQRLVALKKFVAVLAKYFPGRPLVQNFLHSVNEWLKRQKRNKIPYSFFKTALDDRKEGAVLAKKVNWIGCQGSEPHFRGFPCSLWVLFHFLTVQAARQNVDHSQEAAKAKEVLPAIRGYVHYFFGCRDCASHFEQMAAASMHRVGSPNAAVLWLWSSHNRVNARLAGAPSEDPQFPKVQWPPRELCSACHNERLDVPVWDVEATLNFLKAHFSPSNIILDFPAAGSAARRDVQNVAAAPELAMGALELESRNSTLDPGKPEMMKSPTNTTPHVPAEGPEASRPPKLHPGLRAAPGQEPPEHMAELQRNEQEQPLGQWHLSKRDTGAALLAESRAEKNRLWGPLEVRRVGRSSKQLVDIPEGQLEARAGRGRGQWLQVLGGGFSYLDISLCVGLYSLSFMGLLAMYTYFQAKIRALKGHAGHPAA

The experiment concerns the target Sulfhydryl oxidase 1 (Homo sapiens) (UniProt O00391). Put plainly: inhibition of human sulfhydryl oxidase QSOX1 – biochemical, HyperBlu H2O2 luminescence, HTS, primary screen (AID 1347420). Note: values above 100% were filed as inconclusive. Conditions: recombinant QSOX1, HyperBlu H2O2 luminescence; at 12.5 µM; stronger effect = higher value; active = any value above zero.
With `COc1ccccc1OCC(O)CN1CCN(CC(=O)Nc2c(C)cccc2C)CC1` (centres undefined), the inhibition is 2.7% (active).
`NC(=S)c1ccc[n+]([C@@H]2O[C@@H](COP(=O)([O-])OP(=O)(O)OC[C@H]3O[C@@H](n4cnc5c(N)ncnc54)C(OP(=O)(O)O)[C@H]3O)C(O)C2O)c1` (some centres undefined): the inhibition was 4.8% (active).
Under `CCCCS(=N)(=O)CCC(N)C(=O)O` (centres undefined) stands -11.1% (inactive).
Under `C=CC[C@H](N)C(=O)O` stands 5.3% (active); under `CC(C)(C)c1ccc(C(=O)CCCN2CCC(OC(c3ccccc3)c3ccccc3)CC2)cc1`, 8.3% (active).
Under `O=C1N=C(O)C(c2ccccc2)(c2ccccc2)N1` stands -13.4% (inactive); under `CC(=O)N[C@H](C(=O)O)C(C)(C)SN=O`, 10.5% (active).
Turning to `CC(=O)Nc1nnc(S(N)(=O)=O)s1`, the inhibition was 14.5% (active).
Turning to `O=C(O)C1=CCCNC1`, the inhibition is 5.6% (active).
For `N[C@@H](Cc1ccc(O)c(I)c1)C(=O)O`, the inhibition is 14.8% (active).
With `c1ccc2c(c1)CCC[C@H]2Nc1nc2ccccc2[nH]1`, the inhibition was 61.9% (active).
For `OC[C@H]1NC[C@@H](O)[C@@H]1O` the value was 10.5% (active); for `Cn1c(=O)c2[nH]c(-c3ccccc3)nc2n(C)c1=O`, 14.7% (active); for `NC12CC3CC(CC(C3)C1)C2`, 33.3% (active).
In the case of `Nc1nc2ccc(OC(F)(F)F)cc2s1`, the inhibition was 7.2% (active).
Under `Oc1ccc(C2CNCc3sccc32)cc1O` (centres undefined) stands 68.4% (active); under `CNCCc1cnc(CCC(c2ccccc2)c2ccccc2)[nH]1`, 14.6% (active).
Regarding `Nc1ncnc2c1nc(Sc1ccc(Cl)cc1)n2C1OC2COP(=O)(O)O[C@@H]2[C@@H]1O` (some centres undefined), the inhibition was 7.4% (active).
Under `CC1(C)CCC(NC(=O)[C@@H](N)CCC(=O)O)CC1` stands 8.5% (active); under `O=C(O)[C@H]1NCCC[C@H]1C(=O)O`, -4.7% (inactive); under `COc1ccc(NC(=O)c2ccc(-c3ccc(-c4noc(C)n4)cc3C)cc2)cc1N1CCN(C)CC1`, 3.7% (active).
Regarding `Cc1ccc(S(=O)(=O)/C=C/C#N)cc1`, the inhibition is 10.5% (active).
For `O=C(c1ccc(F)cc1)C1CCN(CCn2c(=O)[nH]c3ccccc3c2=O)CC1`, the inhibition is -10.7% (inactive).
For `CCN1C(=O)C=CC1=O` the value was 12.3% (active).
As to `C[C@]12C=CC(=O)C=C1CC[C@H]1[C@@H]3C[C@@H](O)[C@](O)(C(=O)CO)[C@@]3(C)C[C@H](O)[C@@]12F`, the inhibition was 26.2% (active).
For `COc1ccc(-c2cc3ncc(C)n3c(Nc3ncccc3C(N)=O)n2)cc1OC` the value was 20.4% (active); for `NO`, -43.8% (inactive); for `C=C[C@H]1CN2CC[C@@H]1C[C@H]2[C@@H](O)c1ccnc2ccc(OC)cc12`, -2.4% (inactive).
Consider `c1ccc(C(NCc2cccnc2)(c2ccccc2)c2ccccc2)cc1`, for which the inhibition was 2.5% (active).
Regarding `NC(N)=N/N=C/c1c(Cl)cccc1Cl`, the inhibition was -6.1% (inactive).
For `CCCCC1C(=O)N(c2ccccc2)N(c2ccccc2)C1=O` the value was 11.8% (active).
For `N[C@H](C(=O)O)[C@H](Cc1ccccc1)C(=O)O` the value was 4.3% (active); for `Cc1nnc(SCC2=C(C(=O)O)N3C(=O)[C@@H](NC(=O)Cn4cnnn4)[C@H]3SC2)s1`, 10.4% (active); for `COCCc1ccc(OCC(O)CNC(C)C)cc1` (centres undefined), -17.5% (inactive).
